Compound activity as filed in PubChem.
Most compounds without a hit are left out; they make up all but 12% or so of the library.
KCC2 mod: KCC2 cotransporter modulators, thallium flux, primary screen, cell-based, HEK293 KCC2, FluoZin-2 fluorescence, MLSMR; Solute carrier family 12 member 5 (Homo sapiens), Q9H2X9; KCC2 cells, thallium flux FluoZin-2 fluorescence; B-score of Tl+ flux slope (higher = more flux/activation; lower = inhibition) at 10 µM; 190,000 compounds, 2.2% hits; AID 1456, 2008;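 active = thallium flux slope and its plate-corrected score both differing from the plate sample mean at a set confidence after two filtering rounds, in either direction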;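 also: slope of fluorescence scaled to starting intensity during 10 to 20 s after thallium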
Target sequence (Q9H2X9 whole entry, looked up): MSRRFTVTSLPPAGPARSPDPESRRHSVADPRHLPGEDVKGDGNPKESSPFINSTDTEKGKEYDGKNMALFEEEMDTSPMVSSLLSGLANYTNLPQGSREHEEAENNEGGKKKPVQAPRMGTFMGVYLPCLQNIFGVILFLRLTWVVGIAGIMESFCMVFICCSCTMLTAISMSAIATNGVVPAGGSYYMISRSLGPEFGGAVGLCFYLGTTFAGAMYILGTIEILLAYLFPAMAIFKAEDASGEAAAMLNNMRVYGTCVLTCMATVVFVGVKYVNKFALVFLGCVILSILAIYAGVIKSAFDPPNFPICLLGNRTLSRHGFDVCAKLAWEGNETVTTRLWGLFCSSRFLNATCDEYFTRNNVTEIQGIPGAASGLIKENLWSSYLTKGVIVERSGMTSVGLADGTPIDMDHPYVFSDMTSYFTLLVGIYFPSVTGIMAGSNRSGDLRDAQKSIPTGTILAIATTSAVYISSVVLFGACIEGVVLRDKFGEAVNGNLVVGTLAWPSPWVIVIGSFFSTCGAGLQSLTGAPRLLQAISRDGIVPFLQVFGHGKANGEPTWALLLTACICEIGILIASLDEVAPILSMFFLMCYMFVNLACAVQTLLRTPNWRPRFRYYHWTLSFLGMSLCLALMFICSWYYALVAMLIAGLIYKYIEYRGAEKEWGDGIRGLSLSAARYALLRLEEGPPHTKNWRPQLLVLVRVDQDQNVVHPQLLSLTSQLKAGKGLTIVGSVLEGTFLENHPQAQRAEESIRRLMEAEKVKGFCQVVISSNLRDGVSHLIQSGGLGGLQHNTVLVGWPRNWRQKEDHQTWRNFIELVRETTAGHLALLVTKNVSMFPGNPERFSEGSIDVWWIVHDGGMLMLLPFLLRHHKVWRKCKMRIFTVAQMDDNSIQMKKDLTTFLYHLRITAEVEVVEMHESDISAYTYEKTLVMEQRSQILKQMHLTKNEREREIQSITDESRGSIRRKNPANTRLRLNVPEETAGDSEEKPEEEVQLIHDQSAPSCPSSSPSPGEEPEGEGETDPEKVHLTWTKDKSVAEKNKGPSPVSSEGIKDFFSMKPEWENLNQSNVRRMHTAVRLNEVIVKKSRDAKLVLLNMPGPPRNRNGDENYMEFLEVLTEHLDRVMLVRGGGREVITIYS
ROMK primary: ROMK potassium channel modulators, primary screen, cell-based, thallium flux, MLSMR library | B-score at 10 µM | Tet-inducible ROMK, thallium flux fluorescence; actives lie on both sides | AID 1918, 2009 | 130,000 compounds, 2% hits;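 active = signal ratio slope over the read window, or its plate-corrected B-score, at least 3 SD from the plate mean, either direction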;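 also: B-score of the F/F0 ratio slope over 7 to 12 s after thallium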
Ins promoter up: insulin promoter activators in MIN6 cells, imaging, high-content screening, mouse beta cells | z-score at 5 µM | MIN6 insulin promoter-GFP reporter; stronger effect = higher value | AID 1625, 2009 | 190,000 compounds, 0.3% hits;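 active = z-score above 3 at 5 µM with at least 500 cells counted in the well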
Insulin prom inh: inhibitors of insulin promoter-driven GFP, primary screen, imaging, TRM-6 cells (human fetal islet line), eGFP reporter, cell count; reporter expression induced with tamoxifen; inhibition, % at 2 µM; 130,000 compounds, 0.9% hits; AID 1273, 2008;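 active = inhibition above the mean plus 3 SD, with well images judged a real hit on visual review, cut at about 60% in these data, passing the limit was not always enough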
WT yeast gro inh: growth inhibition of WT strain, primary screen, mitochondrial fusion inhibitor project, WT and mutant strains, chemical genetic | AID 1362, 2008 | 190,000 compounds, 2.1% hits | mitochondrial fusion phenotypic screen | inhibition, % at 10 µM; in the data active = inhibition above about 58%; tested in S. cerevisiae
L major viab: Leishmania major promastigote growth inhibition, primary screen; AID 1063, 2008; 200,000 compounds, 9% hits; inhibition, % at 10 µM; Leishmania major promastigotes, resazurin fluorescence viability; in the data active = inhibition above about 50%;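 also: promastigotes grown with compound for 44 hours at 28 °C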
An asterisk follows results filed as active; nt = not tested or not shown.

SMILES	KCC2 mod	ROMK primary	Ins promoter up	Insulin prom inh	WT yeast gro inh	L major viab
CCN1CCN(CCNC(=O)c2ccc(/C=C3\Sc4ccccc4N(Cc4ccccc4F)C3=O)cc2)CC1	0.2	-1.8	-0.91	-45	77*	100*
COc1cc(C#N)ccc1OCC(=O)c1ccc2c(c1)OCCO2	0.93	-0.78	0.05	30	-5	1
Cc1cc(C)c(NC(=S)N(CCCN2CCOCC2)Cc2cccnc2)c(C)c1	0.48	0.64	0.32	-53	-4	6
O=C(c1ccc(Br)cc1)N1CCN(S(=O)(=O)c2ccccc2)CC1	0.16	nt	nt	nt	13	4
CN(CC(O)COc1ccc(S(=O)(=O)N2CCOCC2)cc1)C1CCCCC1 (stereo not given)	0.69	-0.00085	-0.8	-9	-1	97*
O=C(c1cccs1)N1N=C(c2ccccc2)CC1c1ccccc1 (stereo not given)	nt	nt	-0.42	25	67*	6
COc1ccc(/C=C2\CCc3ccccc3C2=O)cc1Cn1cccn1	-2.8	-1.4	nt	-3	52	86*
CN(C)Cc1cccc([N+](=O)[O-])c1O	-0.88	nt	0.07	nt	nt	nt
CCN(CC)c1ncnc2c1ncn2Cc1c(Cl)cccc1Cl	-0.77	-0.9	-1.1	-56	-11	12
O=C(N/N=C/c1ccc(O)cc1O)/C(=C/c1ccccc1)CCO	-0.26	nt	0.02	nt	3	98*
Cc1ccccc1C(=O)NNC(=O)C(=O)Nc1cccc(Cl)c1C	46*	nt	1.4	23	-21	-7
CCOc1ccccc1Nc1nc(-c2sc(NC(=O)c3ccccc3)nc2C)cs1	0.56	-0.093	-1.3	nt	11	100*
CC(C)C(=O)N1CCc2cc(-c3csc(N)n3)ccc21	0.43	0.43	0.1	-42	-2	-1
CC(=O)N(Cc1ccc(F)cc1)C1=C(NCc2ccccc2)C(=O)c2ccccc2C1=O	-1.5	-2.3	nt	50	43	100*
COc1ccc(S(=O)(=O)N2CCC(N3CCCCC3)CC2)cc1	0.39	0.25	0.08	17	4	92*
CNC(=O)Nc1cccc(C(F)(F)F)c1	0.24	-0.34	0.54	81*	-10	-4
COc1ccc(CNC(=O)c2ccc(N3CCOCC3)c([N+](=O)[O-])c2)cc1	-0.012	1.4	-0.23	nt	14	0
O=C(CNC(=O)c1ccccc1Br)N/N=C/c1cc(Br)ccc1O	-1.4	-0.47	-0.34	29	-3	58*
C#Cc1ccc([C@@H]2C=C(C(=O)O)O[C@H](OCc3ccc(CO)cc3)C2)cc1	0.39	nt	0.82	nt	1	-8
COC(=O)c1c(N=CN(C)C)c(C#N)c2n1CCCC2	-0.11	-0.75	0.44	-33	1	-3
CC(=O)Nc1ccc(S(=O)(=O)N2CC3(C)CC2CC(C)(C)C3)cc1 (stereo not given)	0.89	0.89	0.16	5	11	47
C=CCn1c(-c2cccs2)nc2ccccc21	-1.1	nt	0.71	80*	-1	14
COc1cc2ncc(C(=O)c3ccccc3)c(N3CCN(Cc4ccccc4)CC3)c2cc1OC	-0.47	nt	0.28	nt	nt	nt
Cc1cc(NC(=O)Cc2ccccc2)c2ccccc2n1	-1.2	-0.17	-1.1	44	7	3
C[n+]1c(/C=C/c2ccc3c(c2)OCO3)ccc2ccccc21	-0.035	1.4	nt	nt	19	77*
Cc1ccc(C(=O)Nc2nnc(-c3ccncc3)o2)cc1	1.4	0.23	-0.36	nt	6	53*
Oc1ccc(C(c2nnnn2CCc2ccccc2)N2CCN(c3nc4ccccc4s3)CC2)cc1 (stereo not given)	0.022	nt	-0.29	nt	nt	nt
FC(F)(F)c1cccc(N2CCN(CC3CC4C=CC3C4)CC2)c1 (stereo not given)	-0.69	nt	1.3	8	9	82*
